{"source": "ChEMBL document CHEMBL2218924", "about": "“A broad activity screen in support of a chemogenomic map for kinase signalling research and drug discovery” (Biochem J, 2013)", "key": {"[1]": {"target": "Tyrosine-protein kinase SYK (Homo sapiens) (UniProt P43405)", "conditions": "at 10 µM"}, "[2]": {"target": "T1, Mitogen-activated protein kinase kinase kinase 7 (Homo sapiens) (UniProt O43318)", "T1 sequence (whole entry)": "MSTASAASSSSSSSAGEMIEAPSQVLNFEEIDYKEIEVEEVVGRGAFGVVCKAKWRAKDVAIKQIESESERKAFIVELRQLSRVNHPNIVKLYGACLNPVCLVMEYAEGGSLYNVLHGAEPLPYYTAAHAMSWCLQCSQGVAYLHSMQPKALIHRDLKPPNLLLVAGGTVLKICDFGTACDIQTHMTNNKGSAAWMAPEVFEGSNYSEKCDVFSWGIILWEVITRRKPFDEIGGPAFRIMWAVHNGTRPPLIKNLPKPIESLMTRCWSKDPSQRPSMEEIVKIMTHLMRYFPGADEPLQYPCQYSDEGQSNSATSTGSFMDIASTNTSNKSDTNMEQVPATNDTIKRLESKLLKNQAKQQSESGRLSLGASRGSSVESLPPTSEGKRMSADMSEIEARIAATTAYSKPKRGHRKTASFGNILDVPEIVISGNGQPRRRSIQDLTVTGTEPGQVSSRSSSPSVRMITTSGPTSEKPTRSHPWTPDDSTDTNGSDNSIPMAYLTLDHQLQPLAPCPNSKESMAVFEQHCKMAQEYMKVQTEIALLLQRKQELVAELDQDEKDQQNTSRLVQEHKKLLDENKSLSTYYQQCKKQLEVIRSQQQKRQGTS", "conditions": "at 1 µM"}, "[3]": {"target": "T1, Mitogen-activated protein kinase kinase kinase 7 (Homo sapiens)", "conditions": "at 10 µM"}, "[4]": {"target": "T2, Serine/threonine-protein kinase TAO1 (Homo sapiens) (UniProt Q7L7X3)", "T2 sequence (whole entry)": "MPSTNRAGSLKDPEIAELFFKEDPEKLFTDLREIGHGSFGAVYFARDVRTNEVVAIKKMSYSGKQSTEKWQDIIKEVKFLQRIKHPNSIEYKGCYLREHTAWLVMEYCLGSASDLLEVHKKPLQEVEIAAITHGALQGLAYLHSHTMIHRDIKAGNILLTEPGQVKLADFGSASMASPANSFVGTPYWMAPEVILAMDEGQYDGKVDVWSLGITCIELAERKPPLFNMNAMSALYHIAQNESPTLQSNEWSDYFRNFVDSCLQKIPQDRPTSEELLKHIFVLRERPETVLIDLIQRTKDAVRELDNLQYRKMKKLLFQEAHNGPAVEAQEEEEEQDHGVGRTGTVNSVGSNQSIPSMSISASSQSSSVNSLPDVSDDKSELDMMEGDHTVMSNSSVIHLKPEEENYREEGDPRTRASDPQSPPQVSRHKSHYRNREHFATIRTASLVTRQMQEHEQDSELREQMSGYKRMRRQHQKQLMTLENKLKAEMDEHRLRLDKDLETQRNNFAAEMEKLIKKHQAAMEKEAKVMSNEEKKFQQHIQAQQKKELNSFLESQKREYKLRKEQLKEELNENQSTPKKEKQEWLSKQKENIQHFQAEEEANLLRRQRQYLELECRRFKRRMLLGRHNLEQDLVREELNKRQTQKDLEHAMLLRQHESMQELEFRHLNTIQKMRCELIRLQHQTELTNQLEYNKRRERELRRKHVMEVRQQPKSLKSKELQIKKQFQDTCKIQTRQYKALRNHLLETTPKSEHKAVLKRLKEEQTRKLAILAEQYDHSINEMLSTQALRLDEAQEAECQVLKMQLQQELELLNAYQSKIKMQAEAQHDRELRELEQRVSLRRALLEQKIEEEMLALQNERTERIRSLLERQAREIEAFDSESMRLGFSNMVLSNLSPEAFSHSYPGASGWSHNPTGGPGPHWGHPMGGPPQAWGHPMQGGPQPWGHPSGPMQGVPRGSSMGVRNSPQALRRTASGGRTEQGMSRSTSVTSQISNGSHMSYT", "conditions": "at 1 µM"}, "[5]": {"target": "T2, Serine/threonine-protein kinase TAO1 (Homo sapiens)", "conditions": "at 10 µM"}, "[6]": {"target": "T3, Serine/threonine-protein kinase TAO2 (Homo sapiens) (UniProt Q9UL54)", "T3 sequence (whole entry)": "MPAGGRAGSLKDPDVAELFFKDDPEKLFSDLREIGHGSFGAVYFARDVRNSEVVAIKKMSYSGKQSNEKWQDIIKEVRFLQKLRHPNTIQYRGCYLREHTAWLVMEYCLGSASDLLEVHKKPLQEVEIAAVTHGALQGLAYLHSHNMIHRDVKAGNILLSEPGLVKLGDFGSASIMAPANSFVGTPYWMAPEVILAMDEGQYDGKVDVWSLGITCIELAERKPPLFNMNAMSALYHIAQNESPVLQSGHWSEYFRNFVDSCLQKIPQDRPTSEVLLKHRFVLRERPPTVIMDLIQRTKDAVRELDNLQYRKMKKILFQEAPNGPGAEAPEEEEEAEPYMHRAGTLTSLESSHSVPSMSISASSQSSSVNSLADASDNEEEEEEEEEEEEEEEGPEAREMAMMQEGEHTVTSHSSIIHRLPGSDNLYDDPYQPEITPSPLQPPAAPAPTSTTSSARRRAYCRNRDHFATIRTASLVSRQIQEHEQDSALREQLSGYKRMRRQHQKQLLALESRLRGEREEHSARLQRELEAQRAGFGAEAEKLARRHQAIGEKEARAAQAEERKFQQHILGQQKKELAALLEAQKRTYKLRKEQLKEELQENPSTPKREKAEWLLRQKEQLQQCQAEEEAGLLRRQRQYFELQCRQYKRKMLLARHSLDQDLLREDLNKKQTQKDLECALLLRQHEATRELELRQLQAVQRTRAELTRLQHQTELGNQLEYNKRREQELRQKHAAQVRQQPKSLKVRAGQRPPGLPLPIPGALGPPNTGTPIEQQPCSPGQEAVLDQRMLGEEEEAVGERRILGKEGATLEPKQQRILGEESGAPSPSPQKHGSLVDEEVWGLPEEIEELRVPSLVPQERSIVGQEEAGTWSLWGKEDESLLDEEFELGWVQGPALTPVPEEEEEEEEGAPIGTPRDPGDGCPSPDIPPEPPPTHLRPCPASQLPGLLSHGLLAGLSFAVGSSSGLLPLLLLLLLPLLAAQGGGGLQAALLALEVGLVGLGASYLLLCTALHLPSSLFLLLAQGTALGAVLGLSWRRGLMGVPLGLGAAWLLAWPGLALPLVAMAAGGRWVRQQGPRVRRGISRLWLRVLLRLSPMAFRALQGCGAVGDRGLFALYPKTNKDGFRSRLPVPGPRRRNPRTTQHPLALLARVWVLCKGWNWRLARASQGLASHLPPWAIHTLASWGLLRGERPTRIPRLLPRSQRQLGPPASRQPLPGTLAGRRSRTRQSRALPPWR", "conditions": "at 10 µM"}, "[7]": {"target": "T4, Serine/threonine-protein kinase TAO3 (Homo sapiens) (UniProt Q9H2K8)", "T4 sequence (whole entry)": "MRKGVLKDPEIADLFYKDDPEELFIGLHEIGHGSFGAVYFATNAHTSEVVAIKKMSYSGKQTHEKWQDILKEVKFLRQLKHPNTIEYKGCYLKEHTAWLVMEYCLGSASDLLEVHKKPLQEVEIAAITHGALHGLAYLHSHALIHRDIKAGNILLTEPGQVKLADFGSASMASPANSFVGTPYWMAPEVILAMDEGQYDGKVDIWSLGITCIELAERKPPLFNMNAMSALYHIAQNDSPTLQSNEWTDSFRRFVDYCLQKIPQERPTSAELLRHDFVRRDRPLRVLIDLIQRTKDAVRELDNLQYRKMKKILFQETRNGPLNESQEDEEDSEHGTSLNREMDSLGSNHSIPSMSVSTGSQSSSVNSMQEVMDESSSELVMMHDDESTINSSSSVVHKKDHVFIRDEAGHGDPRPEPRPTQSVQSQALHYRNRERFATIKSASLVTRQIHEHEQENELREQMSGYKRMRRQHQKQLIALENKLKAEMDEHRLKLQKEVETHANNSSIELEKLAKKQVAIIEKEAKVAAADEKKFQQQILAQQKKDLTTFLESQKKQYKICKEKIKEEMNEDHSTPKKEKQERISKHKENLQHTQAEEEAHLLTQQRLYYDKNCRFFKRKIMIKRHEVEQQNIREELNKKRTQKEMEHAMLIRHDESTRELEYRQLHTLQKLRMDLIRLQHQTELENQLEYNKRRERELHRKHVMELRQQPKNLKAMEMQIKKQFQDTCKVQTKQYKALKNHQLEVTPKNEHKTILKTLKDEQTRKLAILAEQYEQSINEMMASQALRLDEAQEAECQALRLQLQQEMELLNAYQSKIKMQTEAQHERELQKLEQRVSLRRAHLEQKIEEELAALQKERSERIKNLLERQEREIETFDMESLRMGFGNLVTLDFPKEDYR", "conditions": "at 1 µM"}, "[8]": {"target": "T4, Serine/threonine-protein kinase TAO3 (Homo sapiens)", "conditions": "at 10 µM"}, "[9]": {"target": "T5, Serine/threonine-protein kinase TBK1 (Homo sapiens) (UniProt Q9UHD2)", "T5 sequence (whole entry)": "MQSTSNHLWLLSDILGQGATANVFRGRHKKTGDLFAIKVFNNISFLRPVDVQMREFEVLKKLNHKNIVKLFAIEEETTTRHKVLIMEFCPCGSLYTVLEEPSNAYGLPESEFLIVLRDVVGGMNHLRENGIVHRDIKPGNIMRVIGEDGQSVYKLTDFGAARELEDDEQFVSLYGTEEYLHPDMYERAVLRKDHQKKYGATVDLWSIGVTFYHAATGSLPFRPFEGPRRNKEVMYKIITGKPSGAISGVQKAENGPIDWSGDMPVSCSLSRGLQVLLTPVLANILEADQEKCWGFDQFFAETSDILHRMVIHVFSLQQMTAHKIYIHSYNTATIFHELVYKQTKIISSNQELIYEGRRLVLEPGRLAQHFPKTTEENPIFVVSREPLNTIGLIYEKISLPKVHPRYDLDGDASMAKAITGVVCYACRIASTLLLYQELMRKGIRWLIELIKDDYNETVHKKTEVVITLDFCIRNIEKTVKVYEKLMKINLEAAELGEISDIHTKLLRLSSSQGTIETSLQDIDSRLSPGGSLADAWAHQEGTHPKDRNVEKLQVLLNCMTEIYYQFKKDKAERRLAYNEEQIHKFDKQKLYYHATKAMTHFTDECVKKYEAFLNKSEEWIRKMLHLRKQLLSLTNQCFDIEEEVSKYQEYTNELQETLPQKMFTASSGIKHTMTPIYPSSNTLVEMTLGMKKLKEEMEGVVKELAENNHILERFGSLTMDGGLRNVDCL", "conditions": "at 1 µM"}}, "data": [{"smiles": "Cn1nc2c3c(cccc31)C(=O)c1ccccc1-2", "values": [{"measurement": "residual activity", "setting": "[1]", "result": 100, "unit": "%"}, {"measurement": "residual activity", "setting": "[2]", "result": 87, "unit": "%"}, {"measurement": "residual activity", "setting": "[3]", "result": 46, "unit": "%"}, {"measurement": "residual activity", "setting": "[4]", "result": 94, "unit": "%"}, {"measurement": "residual activity", "setting": "[5]", "result": 88, "unit": "%"}, {"measurement": "residual activity", "setting": "[6]", "result": 95, "unit": "%"}, {"measurement": "residual activity", "setting": "[7]", "result": 91, "unit": "%"}, {"measurement": "residual activity", "setting": "[8]", "result": 90, "unit": "%"}, {"measurement": "residual activity", "setting": "[9]", "result": 67, "unit": "%"}]}]}
